Test results from the supplement of paper PMC11732987, “Enantioselective OTUD7B fragment discovery through chemoproteomics screening and high-throughput optimisation” (Communications Chemistry, 2025).

Experiments:
Test in all cases: log2 ratio of Biotin-Ahx-Ub-VS probe labelling (fragment/DMSO); higher = less target engagement (more negative = stronger competition), active = hit call of the paper (q ≤ 0.05, log2 ratio ≤ -1)
Conditions in all cases: compound concentration: 200 uM; treatment time: 3 h
USP16 = USP16 (UniProt Q9Y5T5)
USP16, sequence (Q9Y5T5 whole entry, looked up, the tested form may be a part): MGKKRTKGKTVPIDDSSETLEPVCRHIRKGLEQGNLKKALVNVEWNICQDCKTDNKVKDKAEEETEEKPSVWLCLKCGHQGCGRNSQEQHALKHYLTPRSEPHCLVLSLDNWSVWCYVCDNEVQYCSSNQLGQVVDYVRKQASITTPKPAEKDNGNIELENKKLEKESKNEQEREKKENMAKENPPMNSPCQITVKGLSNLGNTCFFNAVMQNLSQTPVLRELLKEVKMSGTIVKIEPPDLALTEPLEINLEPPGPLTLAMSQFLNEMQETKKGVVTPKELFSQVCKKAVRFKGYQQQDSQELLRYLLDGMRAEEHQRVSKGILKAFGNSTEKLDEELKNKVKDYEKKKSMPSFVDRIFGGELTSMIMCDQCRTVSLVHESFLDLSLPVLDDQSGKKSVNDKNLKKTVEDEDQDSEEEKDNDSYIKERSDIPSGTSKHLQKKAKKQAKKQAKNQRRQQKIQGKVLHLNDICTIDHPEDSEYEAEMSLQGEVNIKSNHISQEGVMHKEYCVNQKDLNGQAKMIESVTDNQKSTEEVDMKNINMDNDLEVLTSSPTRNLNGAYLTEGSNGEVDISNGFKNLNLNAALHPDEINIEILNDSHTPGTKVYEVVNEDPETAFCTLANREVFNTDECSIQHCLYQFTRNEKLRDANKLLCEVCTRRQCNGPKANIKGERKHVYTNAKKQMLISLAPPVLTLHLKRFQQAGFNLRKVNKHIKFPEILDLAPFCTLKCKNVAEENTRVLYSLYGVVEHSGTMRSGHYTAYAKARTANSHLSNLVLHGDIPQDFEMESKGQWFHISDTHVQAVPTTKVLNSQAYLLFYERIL
How it was run: (§1)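 Global-median-normalised Spectronaut label-free quantities were compared by unpaired t-test, and values are average log2 ratios of fragment over vehicle. Only proteins with ≥2 unique peptides were used. HEK293T lysate (495 µg per sample) was treated in triplicate with fragment at 200 µM or vehicle for 3 h and then with Biotin-Ahx-Ub-VS at 0.5 µM final for 1 h. Labelled DUBs were then NeutrAvidin-enriched, digested with LysC and trypsin, and run by diaPASEF LC-MS/MS.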

USP19 = target: T1, USP19 (UniProt O94966)
T1 sequence (whole entry): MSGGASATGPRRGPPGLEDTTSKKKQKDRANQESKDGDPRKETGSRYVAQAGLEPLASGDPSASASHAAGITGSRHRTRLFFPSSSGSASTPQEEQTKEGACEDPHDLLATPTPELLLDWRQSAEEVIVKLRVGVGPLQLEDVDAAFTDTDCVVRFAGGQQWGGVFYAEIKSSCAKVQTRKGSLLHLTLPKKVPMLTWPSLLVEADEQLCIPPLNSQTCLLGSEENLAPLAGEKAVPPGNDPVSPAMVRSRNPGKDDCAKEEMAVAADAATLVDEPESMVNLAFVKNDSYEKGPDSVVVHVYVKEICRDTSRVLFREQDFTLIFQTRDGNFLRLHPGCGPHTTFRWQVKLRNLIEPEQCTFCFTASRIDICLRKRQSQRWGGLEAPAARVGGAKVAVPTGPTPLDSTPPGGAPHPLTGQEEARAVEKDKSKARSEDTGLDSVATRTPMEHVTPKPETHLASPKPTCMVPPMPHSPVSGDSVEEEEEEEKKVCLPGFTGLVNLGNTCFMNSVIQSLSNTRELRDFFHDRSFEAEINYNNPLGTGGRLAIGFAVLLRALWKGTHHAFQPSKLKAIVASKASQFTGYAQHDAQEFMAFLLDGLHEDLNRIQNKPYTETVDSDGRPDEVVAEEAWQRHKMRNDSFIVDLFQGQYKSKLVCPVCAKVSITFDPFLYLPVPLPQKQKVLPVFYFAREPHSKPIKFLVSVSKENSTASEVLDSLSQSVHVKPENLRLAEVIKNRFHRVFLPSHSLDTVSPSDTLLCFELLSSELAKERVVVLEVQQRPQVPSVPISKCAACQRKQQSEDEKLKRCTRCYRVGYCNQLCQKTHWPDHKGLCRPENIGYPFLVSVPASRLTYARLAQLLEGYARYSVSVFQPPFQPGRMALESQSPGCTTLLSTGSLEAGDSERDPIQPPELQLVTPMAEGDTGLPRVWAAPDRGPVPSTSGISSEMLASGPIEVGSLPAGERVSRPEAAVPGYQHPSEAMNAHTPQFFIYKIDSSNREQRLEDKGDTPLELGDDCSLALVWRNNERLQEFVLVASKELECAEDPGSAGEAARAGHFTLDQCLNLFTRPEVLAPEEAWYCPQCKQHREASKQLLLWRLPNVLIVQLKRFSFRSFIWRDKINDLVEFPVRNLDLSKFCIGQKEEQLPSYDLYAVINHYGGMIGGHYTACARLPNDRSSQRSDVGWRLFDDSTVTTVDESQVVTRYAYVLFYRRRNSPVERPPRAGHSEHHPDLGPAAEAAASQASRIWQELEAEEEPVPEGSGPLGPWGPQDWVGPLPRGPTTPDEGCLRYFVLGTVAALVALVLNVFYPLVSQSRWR
How it was run: as §1

USP24 = USP24 (UniProt Q9UPU5)
USP24, sequence (Q9UPU5 whole entry): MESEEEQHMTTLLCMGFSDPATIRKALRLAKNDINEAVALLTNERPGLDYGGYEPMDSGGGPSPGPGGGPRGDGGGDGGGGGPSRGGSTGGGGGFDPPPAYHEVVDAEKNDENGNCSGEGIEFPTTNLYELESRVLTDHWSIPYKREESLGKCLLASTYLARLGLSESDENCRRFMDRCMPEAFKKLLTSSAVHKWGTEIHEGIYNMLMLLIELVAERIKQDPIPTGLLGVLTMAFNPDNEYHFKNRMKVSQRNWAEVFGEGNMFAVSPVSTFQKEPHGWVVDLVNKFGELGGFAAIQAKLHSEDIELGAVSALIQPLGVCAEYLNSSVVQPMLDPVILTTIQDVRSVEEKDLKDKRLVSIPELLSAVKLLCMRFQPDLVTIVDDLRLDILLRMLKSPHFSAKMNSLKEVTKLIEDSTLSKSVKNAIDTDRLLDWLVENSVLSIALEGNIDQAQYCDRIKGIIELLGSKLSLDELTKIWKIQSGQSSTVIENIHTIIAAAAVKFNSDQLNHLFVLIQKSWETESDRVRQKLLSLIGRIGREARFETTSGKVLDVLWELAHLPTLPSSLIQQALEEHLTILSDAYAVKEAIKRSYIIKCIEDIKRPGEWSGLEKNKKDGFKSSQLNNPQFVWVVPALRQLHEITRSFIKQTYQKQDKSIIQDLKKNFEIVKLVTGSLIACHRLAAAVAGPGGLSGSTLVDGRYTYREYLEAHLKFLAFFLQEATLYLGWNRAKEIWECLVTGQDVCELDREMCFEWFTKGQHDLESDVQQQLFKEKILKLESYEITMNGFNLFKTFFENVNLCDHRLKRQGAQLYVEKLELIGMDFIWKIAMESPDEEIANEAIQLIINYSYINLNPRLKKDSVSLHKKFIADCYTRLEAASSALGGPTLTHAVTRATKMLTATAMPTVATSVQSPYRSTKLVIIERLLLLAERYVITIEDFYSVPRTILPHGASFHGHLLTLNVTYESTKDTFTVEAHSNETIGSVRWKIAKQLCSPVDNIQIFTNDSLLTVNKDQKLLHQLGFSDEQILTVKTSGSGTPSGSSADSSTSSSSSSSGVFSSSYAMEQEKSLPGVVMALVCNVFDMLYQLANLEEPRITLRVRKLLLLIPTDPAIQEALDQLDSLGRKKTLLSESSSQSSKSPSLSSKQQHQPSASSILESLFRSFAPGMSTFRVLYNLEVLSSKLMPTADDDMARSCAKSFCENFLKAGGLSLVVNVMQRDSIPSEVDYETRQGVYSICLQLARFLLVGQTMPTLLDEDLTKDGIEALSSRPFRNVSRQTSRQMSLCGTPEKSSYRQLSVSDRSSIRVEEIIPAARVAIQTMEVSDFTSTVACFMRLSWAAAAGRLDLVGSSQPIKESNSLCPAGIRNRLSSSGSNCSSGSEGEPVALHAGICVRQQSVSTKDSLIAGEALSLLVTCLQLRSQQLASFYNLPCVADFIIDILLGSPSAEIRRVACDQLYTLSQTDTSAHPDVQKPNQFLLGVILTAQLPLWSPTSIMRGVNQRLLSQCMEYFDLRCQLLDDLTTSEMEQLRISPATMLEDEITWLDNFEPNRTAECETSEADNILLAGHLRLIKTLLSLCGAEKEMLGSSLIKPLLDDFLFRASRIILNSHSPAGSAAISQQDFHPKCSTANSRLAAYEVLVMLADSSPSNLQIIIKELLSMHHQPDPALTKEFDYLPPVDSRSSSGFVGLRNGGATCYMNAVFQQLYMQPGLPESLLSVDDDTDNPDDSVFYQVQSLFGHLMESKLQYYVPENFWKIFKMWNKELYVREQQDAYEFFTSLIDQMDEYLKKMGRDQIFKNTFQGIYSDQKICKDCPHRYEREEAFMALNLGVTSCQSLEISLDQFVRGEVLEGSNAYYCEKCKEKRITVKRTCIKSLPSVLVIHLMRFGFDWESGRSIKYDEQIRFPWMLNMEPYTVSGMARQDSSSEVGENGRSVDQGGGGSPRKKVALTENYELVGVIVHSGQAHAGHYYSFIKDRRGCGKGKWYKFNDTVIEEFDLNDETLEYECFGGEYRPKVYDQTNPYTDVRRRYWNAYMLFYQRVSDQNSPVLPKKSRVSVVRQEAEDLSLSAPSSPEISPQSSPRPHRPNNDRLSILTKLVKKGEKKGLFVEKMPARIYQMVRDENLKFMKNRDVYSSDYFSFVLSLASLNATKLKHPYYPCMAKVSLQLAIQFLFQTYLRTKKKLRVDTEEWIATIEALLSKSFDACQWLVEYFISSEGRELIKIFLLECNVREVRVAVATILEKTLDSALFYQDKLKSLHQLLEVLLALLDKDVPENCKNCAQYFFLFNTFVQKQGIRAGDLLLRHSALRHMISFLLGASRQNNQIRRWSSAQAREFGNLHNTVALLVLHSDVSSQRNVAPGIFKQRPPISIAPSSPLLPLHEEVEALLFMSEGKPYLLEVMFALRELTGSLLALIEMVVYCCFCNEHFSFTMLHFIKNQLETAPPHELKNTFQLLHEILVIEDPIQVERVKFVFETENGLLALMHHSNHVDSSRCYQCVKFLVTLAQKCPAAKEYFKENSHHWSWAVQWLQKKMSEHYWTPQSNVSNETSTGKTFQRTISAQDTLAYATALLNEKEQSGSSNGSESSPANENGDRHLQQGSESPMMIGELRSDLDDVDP
How it was run: as §1

USP25 = target: T2, USP25 (UniProt Q9UHP3)
T2 sequence (whole entry): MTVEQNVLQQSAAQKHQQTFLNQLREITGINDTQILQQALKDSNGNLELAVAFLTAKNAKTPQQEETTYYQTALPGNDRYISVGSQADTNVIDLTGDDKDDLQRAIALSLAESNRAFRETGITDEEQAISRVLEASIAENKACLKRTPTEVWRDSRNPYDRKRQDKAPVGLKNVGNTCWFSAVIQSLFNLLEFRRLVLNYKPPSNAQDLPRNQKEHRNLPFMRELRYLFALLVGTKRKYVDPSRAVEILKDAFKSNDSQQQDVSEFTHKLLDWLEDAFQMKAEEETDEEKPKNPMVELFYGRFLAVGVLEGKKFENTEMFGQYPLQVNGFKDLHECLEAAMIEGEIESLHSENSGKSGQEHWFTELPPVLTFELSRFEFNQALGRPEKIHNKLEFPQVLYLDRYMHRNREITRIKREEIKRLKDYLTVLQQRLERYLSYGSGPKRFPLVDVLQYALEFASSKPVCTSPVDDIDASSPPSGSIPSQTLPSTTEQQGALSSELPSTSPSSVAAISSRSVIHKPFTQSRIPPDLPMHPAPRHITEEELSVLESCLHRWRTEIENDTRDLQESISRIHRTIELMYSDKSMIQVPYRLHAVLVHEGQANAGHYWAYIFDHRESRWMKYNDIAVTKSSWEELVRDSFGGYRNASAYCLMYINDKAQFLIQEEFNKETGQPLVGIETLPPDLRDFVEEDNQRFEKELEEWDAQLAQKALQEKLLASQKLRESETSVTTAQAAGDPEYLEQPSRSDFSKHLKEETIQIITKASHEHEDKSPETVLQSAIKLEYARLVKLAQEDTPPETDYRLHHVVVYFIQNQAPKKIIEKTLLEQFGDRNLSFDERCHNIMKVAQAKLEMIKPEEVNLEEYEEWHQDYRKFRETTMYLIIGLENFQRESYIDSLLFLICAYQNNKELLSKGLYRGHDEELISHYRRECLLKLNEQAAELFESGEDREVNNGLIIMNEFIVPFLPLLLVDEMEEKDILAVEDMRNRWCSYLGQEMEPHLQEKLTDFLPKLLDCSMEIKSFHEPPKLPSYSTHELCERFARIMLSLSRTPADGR
How it was run: as §1

USP28 = target: T3, USP28 (UniProt Q96RU2)
T3 sequence (whole entry): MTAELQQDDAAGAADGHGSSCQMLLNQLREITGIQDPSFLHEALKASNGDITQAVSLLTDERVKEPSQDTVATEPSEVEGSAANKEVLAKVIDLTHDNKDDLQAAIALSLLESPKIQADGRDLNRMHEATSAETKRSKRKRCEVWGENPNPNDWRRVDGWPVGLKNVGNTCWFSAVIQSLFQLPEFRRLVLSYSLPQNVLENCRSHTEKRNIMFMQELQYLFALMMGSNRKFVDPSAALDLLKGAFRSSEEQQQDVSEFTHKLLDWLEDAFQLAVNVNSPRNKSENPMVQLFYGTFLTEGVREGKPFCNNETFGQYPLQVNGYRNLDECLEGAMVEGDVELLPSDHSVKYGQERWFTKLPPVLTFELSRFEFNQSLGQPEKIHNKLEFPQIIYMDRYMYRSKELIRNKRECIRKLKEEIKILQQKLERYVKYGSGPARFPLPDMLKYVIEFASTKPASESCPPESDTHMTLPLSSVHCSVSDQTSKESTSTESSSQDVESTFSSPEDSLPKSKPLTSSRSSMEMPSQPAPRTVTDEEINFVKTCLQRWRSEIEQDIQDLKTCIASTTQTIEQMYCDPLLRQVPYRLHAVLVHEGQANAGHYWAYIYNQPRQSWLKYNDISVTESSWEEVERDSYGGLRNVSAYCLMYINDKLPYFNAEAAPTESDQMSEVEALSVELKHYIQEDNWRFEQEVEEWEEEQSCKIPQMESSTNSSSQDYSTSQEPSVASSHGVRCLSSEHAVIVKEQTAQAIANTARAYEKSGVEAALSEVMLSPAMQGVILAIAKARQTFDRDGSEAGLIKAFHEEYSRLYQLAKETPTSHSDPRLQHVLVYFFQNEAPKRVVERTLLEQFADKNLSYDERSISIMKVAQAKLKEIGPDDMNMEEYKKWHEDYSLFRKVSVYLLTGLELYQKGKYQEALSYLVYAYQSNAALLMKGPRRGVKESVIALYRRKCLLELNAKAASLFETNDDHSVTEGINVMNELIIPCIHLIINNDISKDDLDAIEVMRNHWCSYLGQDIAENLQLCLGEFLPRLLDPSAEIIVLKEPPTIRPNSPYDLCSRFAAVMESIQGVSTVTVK
How it was run: as §1

Measured: log2 ratio of Biotin-Ahx-Ub-VS probe labelling

Cl.Cn1cnc2cc(CNC(=O)CCl)ccc21
inactive: USP16 -0.459 | USP19 -0.154 | USP24 -0.0163 | USP25 -0.177 | USP28 -0.154
